# Assay results taken from PubChem BioAssay (NCATS).
# Records with an inconclusive call do not appear. Active and inactive are the calls of the source. Calls come from the whole dose curve; as a rule, active = well fitted cell-killing curve with a large enough effect; inconclusive = small, poorly fitted or top-dose-only effect, or effect the other way; inactive = no such curve, though single readings can be large or run the other way.
# Assay: Quantitative High-Throughput drug screen in 47 multiple myeloma cell lines against the NCATS MIPE library collection: Karpas25_ECACC cell viability assay (AID 1918968; note: nearly all actives have a fitted effect of over 35% in size)
# Conditions: Karpas25 myeloma viability, CellTiter-Glo ATP, 48 h; series mostly up to 45.8 µM; viability (% of control): at the top concentration
# Procedure, shortened: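 Viability readout: CellTiter-Glo luminescence following 5 min room-temperature incubation with reagent. Prior exposure: 48 h, 37C, humidified 5% CO2, 500 cells per well.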
# Potency is the fitted concentration of half-maximal effect.
Compound,Potency,viability (% of control)
O=S(=O)(NCCNCC=Cc1ccc(Br)cc1)c1cccc2cnccc12,9.35 µM (active),–
C=CCc1cccc(C=NNC(=O)CN2CCN(Cc3ccccc3)CC2)c1O,18.7 µM (active),–
CC(C)Oc1cc(Nc2nc(N[C@@H](C)c3ccc(F)cn3)ncc2Cl)[nH]n1,10.5 µM (active),–
CN(C)c1nc(Cc2ccc(NC(=O)c3ccc(C(F)(F)F)cc3)cc2)nc(N(C)C)c1CC(=O)O,10.5 µM (active),–
CN[C@@H]1CN(c2ccc3c(=O)c(C(=O)O)cn(-c4nccs4)c3n2)C[C@@H]1OC,5.12 µM (active),–
CC(C)C[C@@H](C(=O)N[C@H](C(=O)OC1CCCC1)c1ccccc1)[C@H](O)C(=O)NO,20.9 µM (active),–
CCC(=O)OCC(=O)[C@@]1(OC(=O)CC)[C@@H](C)C[C@@H]2[C@H]3CCC4=CC(=O)C=C[C@]4(C)[C@@]3(F)[C@@H](O)C[C@@]21C,0.118 µM (active),–
CNC(=O)[C@H](Cc1ccccc1)NC(=O)[C@H](CC(C)C)[C@H](CSc1cccs1)C(=O)NO,16.6 µM (active),–
COc1c(C)cnc(Cn2cnc3c(Cl)nc(N)nc32)c1C,0.209 µM (active),–
C[C@H]1COC2=C1C(=O)C(=O)c1c2ccc2c1CCCC2(C)C,4.69 µM (active),–
OC[C@H]1O[C@@H](O[C@H]2[C@@H](O)[C@@](O)(CO)O[C@@H]2CO)[C@H](O)[C@@H](O)[C@@H]1O,–,100% (inactive)
CC(=O)NCCC(=O)N[C@@H](CCC(N)=O)C(=O)N[C@@H](CO)C(=O)N[C@@H](CCC(N)=O)C(=O)N[C@@H](CCC(N)=O)C(=O)N[C@H](C(=O)N[C@@H](Cc1ccccc1)C(=O)N[C@]1(C)CCCCCCC=CCCC[C@@](C)(C(=O)N[C@@H](CCC(N)=O)C(=O)N[C@@H](CC(N)=O)C(N)=O)NC(=O)[C@H](CC(C)C)NC(=O)[C@H](CC(C)C)NC(=O)[C@@H](CCCNC(=N)N)NC(=O)[C@H](Cc2c[nH]c3ccccc23)NC(=O)[C@H](CC(C)C)NC(=O)[C@H](CC(N)=O)NC1=O)[C@H](C)O,26.4 µM (active),–
CC(C)C[C@H](NC(=O)c1cc2ccccc2s1)C(=O)N1CCN(C(=O)[C@H](CO)NS(=O)(=O)c2ccc(Cl)cc2Cl)CC1,26.4 µM (active),–
COc1ccc2c(c1)c(C1=C(c3c[nH]c4ccccc34)C(=O)NC1=O)cn2CCCN(C)C,20.9 µM (active),–
Cc1ccc(S(=O)(=O)OCC(=O)Nc2ccc(C(=O)O)c(O)c2)cc1,20.9 µM (active),–
O=C(c1ccc(C=Cc2n[nH]c3ccccc23)cc1)N1CCNCC1,3.72 µM (active),–
C[C@@H]1[C@H](O)[C@@H](C)C=CC=CC=CC=CC=CC=CC=C[C@H](O[C@@H]2O[C@H](C)[C@H](O)[C@H](N)[C@@H]2O)C[C@@H]2O[C@](O)(C[C@@H](O)C[C@@H](O)[C@H](O)CC[C@@H](O)C[C@@H](O)CC(=O)O[C@H]1C)C[C@H](O)[C@@H]2C(=O)O,3.32 µM (active),–

# Assay: Quantitative High-Throughput drug screen in 47 multiple myeloma cell lines against the NCATS MIPE library collection: KMS27_JCRB cell viability assay (AID 1918970); note: nearly all actives have a fitted effect of over 30% in size
# Conditions: KMS27 myeloma cells, CellTiter-Glo ATP viability, 48 h; viability (% of DMSO): at 45.8 µM (top of the series)
# Procedure, shortened: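 Myeloma cells (500 per well) were exposed to MIPE 4.0 compounds for 48 h at 37 °C, 5% CO2; viability was read as ATP luminescence with CellTiter-Glo, normalized to DMSO-only (100%) and media-only (0%) wells.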
Compound,Potency,viability (% of DMSO)
CCc1cc(-c2n[nH]c(C)c2-c2ccc3c(c2)OCCO3)c(O)cc1O,5.9 µM (active),–
CCCCCCCCCCCCCC(=O)N[C@H](CO)[C@H](O)c1ccc([N+](=O)[O-])cc1,14.8 µM (active),–
COc1ccc(CCN(C)CCCOc2ccc(S(=O)(=O)c3[nH]c4ccccc4c3C(C)C)cc2)cc1OC,–,154% (inactive)
CCOc1ccccc1N=Nc1c(C)[nH]n(-c2nc(-c3ccccc3)cs2)c1=O,9.35 µM (active),–
CC1(C)[C@H]2CC[C@]3(C)[C@@H](C(=O)C=C4[C@@H]5C[C@@](C)(C(=O)O)CC[C@]5(C)CC[C@]43C)[C@@]2(C)CC[C@@H]1O,–,124% (inactive)
CC(=O)OCC(=O)[C@@]1(O)CC[C@H]2[C@@H]3CCC4=CC(=O)C=C[C@]4(C)[C@@H]3[C@@H](O)C[C@@]21C,–,123% (inactive)
COc1cc2nc(-c3cc(F)ccc3O)nc(N[C@@H]3CNC[C@@H]3C(C)(C)O)c2cc1OC,5.9 µM (active),–
Nc1ncnc2c1ncn2[C@@H]1O[C@H](CO)[C@@H](O)[C@@H]1O,0.418 µM (active),–
C=C[C@@H]1CN2CCC1C[C@@H]2C(O)c1ccnc2ccc(OC)cc12 (stereo not given in full),–,108% (inactive)
CO[C@H]1/C=C\O[C@@]2(C)Oc3c(C)c(O)c4c(O)c(c5c(nc6cc(C)ccn65)c4c3C2=O)NC(=O)C(C)=CC=C[C@H](C)[C@H](O)[C@@H](C)[C@@H](O)[C@@H](C)[C@H](OC(C)=O)[C@H]1C,18.7 µM (active),–
O=S(=O)(NCCNCC=Cc1ccc(Br)cc1)c1cccc2cnccc12,13.2 µM (active),–
C=CC[N+]1([C@H]2C[C@H]3[C@@H]4CC[C@H]5C[C@H](O)[C@@H](N6CCOCC6)C[C@]5(C)[C@@H]4CC[C@]3(C)[C@H]2OC(C)=O)CCCC1,–,131% (inactive)
C=CCc1cccc(C=NNC(=O)CN2CCN(Cc3ccccc3)CC2)c1O,5.26 µM (active),–
CC(C)Oc1cc(Nc2nc(N[C@@H](C)c3ccc(F)cn3)ncc2Cl)[nH]n1,20.9 µM (active),–
CN(C)c1nc(Cc2ccc(NC(=O)c3ccc(C(F)(F)F)cc3)cc2)nc(N(C)C)c1CC(=O)O,–,124% (inactive)
CC(C)C[C@@H](C(=O)N[C@H](C(=O)OC1CCCC1)c1ccccc1)[C@H](O)C(=O)NO,2.64 µM (active),–
CCC(=O)OCC(=O)[C@@]1(OC(=O)CC)[C@@H](C)C[C@@H]2[C@H]3CCC4=CC(=O)C=C[C@]4(C)[C@@]3(F)[C@@H](O)C[C@@]21C,4.18 µM (active),–
Cc1ccc2c(c1)c1c(n2CCc2ccc(C)nc2)CCN(C)C1,–,90% (inactive)
CNC(=O)[C@H](Cc1ccccc1)NC(=O)[C@H](CC(C)C)[C@H](CSc1cccs1)C(=O)NO,–,97.1% (inactive)
COc1c(C)cnc(Cn2cnc3c(Cl)nc(N)nc32)c1C,0.209 µM (active),–
OC[C@H]1O[C@@H](O[C@H]2[C@@H](O)[C@@](O)(CO)O[C@@H]2CO)[C@H](O)[C@@H](O)[C@@H]1O,–,91.3% (inactive)
CC(C)C[C@H](NC(=O)c1cc2ccccc2s1)C(=O)N1CCN(C(=O)[C@H](CO)NS(=O)(=O)c2ccc(Cl)cc2Cl)CC1,–,120% (inactive)
COc1ccc2c(c1)c(C1=C(c3c[nH]c4ccccc34)C(=O)NC1=O)cn2CCCN(C)C,18.7 µM (active),–
